Data as given in PubChem BioAssay (NCI).
Compounds without any hit were thinned out: in the full panel of roughly 83,000, 20% have a hit.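 How to read the values: 0–100, growth inhibition (40 = 60% inhibited); 0, no net growth; -100 to 0, cell death (-40 = 40% of starting cells died; -100 = all dead).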 Values without a mark were called inactive. Active and inactive are the calls of the source. The calls were made as follows: active = growth percent below 10; inactive = the rest.

System: MDA-MB-468 breast
Assay: NCI-60 one-dose screen, 48 h (100 = growth as untreated, 0 = no growth, -100 = all killed)
Settings: 10 µM unless noted

SMILES	growth
CN(C)Cc1cc(C(C)(C)C)cc(Br)c1O	90.2%
CC(=O)c1ccc(C)c(N)c1	104%
NC(=S)N/N=C\c1nccc2c(C(F)(F)C(F)(F)C(F)(F)F)cccc12	-69.7% (active)
